KB-3-1 cytotox: qHTS assay for MDR1-selective chemotherapeutics: Primary screen using the parental adenocarcinoma cell KB-3-1 | Potency, µM (doses to about 46.1 µM), most hits filed as cytotoxic | AID 1347075, 2019 | KB-3-1 viability, CellTiter-Glo ATP luminescence, 72 h | hit rate 1.4% among 400,000; note: nearly all actives have a fitted effect of over 60% in size
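Cells are dispensed, compounds pinned in, plates held at 37 °C for 72 h, then CellTiter-Glo is added and luminescence read after 10 minutes. Cell line: parental KB-3-1 in phenol-red-free DMEM, 10% FBS.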
KB-V1 MDR tox: qHTS assay for MDR1-selective chemotherapeutics: Primary screen using the drug-selected MDR subline cells KB-V1; KB-V1 MDR cells viability, CellTiter-Glo, 72 h; Potency, µM (top dose mostly 46.1 µM), hits mostly cytotoxic; hit rate 3.4% among 400,000; AID 1347076, 2019; note: nearly all actives have a fitted effect of over 60% in size
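Following 72 h at 37 degrees C with compound, KB-V1 cell viability was read by CellTiter-Glo luminescence, medium being phenol-red-free DMEM plus 10% FBS; concentration-response parameters came from normalized, curve-fitted qHTS data.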
HT1080NT lethal: qHTS for induction of synthetic lethality in tumor cells producing 2HG: qHTS for the HT-1080-NT fibrosarcoma cell line | HT-1080-NT fibrosarcoma viability, CellTiter-Glo ATP luminescence, 48 h | Potency, µM (doses to about 46.1 µM), actives largely listed as cytotoxic | hit rate 1.6% among 360,000 | AID 686970, 2013;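 note: NT is the 2HG producing partner of a matched IDH1 knockdown line; nearly all actives have a fitted effect of over 55% in size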
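Viability of the 2HG-overproducing fibrosarcoma line after 48 hours of compound exposure at 37 degrees C was determined by luminescence with CellTiter-Glo, and concentration-effect curves were then fitted and categorized.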
HT1080 IDH1KD tx: qHTS for induction of synthetic lethality in tumor cells producing 2HG: qHTS for the HT-1080-IDH1KD cell line; Potency, µM (titrated, usually from 46.1 µM), hits mostly cytotoxic; HT-1080 IDH1 knockdown viability, ATP luminescence, 48 h; hit rate 2% among 360,000
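IDH1KD HT-1080 cells, 750/well, RPMI + 5% FBS; compound pinned after 2 h settling; 48 h, 37 °C; CellTiter-Glo luminescence; % activity normalised to DMSO and no-cell wells; curves fitted, classed by r2 and efficacy.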
MCF10A rerep: A quantitative high throughput screen for small molecules that induce DNA re-replication in MCF 10a normal breast cells; MCF 10A DNA re-replication, Hoechst nuclear intensity, 48 h; Potency, µM (series often up to 46.1 µM), most hits filed as activators; hit rate 2.9% among 350,000; note: nearly all actives have a fitted effect of over 50% in size
SW480 rerep: A quantitative high throughput screen for small molecules that induce DNA re-replication in SW480 colon adenocarcinoma cells; SW480 DNA re-replication, Hoechst DNA content imaging, 48 h; Potency, µM (doses to about 46.1 µM), actives largely listed as activators; hit rate 1.8% among 340,000; AID 624297, 2012; note: nearly all actives have a fitted effect of over 55% in size
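Readout is total intensity of Hoechst-stained nuclei, excited at 405 nm and collected at 500-530 nm. Compound treatment lasted 48 hr at 37 C in 5% CO2 before staining.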
Each line names hits and unclear results; the compound was inactive in the other large screens; ! = a repeat was not active. The list is not random: actives were taken first. Their share in the collection is about 8%. Calls come from the whole dose curve; as a rule, active = well fitted curve in the direction sought with a large enough effect; inconclusive = small, poorly fitted or top-dose-only effect, or another doubt; inactive = no such curve, though single readings can be large; an effect the other way counts as inactive or inconclusive.

Cc1ccc(S(=O)(=O)NC(=O)NC(=O)N(C)S(=O)(=O)c2ccc(C)cc2)cc1	KB-3-1 cytotox inconclusive
Cc1ccc2nc(-c3ccccn3)c(NC3CCCC3)n2c1	HT1080NT lethal inconclusive, HT1080 IDH1KD tx inconclusive, MCF10A rerep inconclusive, SW480 rerep 16.4µM
O=C(NCC(c1cccs1)N1CCOCC1)c1ccc(Cl)s1 (stereo not drawn)	KB-3-1 cytotox inconclusive, KB-V1 MDR tox 16µM, MCF10A rerep inconclusive (no result: HT1080NT lethal, HT1080 IDH1KD tx)
O=C(NC1CCCCC1)c1cc2ccccc2cc1O	KB-3-1 cytotox inconclusive, SW480 rerep 18.4µM
COc1ccc(-c2nnc(N3CCCCC3)c3ccccc23)cc1	KB-3-1 cytotox inconclusive, KB-V1 MDR tox 11.6µM
C=C(C)C1Cc2c(C)nn(-c3cccc4cccnc34)c2C1 (stereo not drawn)	KB-3-1 cytotox inconclusive
O=C(CCS(=O)(=O)c1ccc(F)cc1)Nc1nc(-c2ccccn2)cs1	KB-3-1 cytotox inconclusive
O=C1Oc2ccccc2C(=O)C1C(CC(O)c1ccc(-c2ccc(Br)cc2)cc1)c1ccccc1 (stereo not drawn)	MCF10A rerep 30µM (no result: KB-3-1 cytotox, KB-V1 MDR tox, HT1080NT lethal, HT1080 IDH1KD tx)
O=C(CNC(=O)c1ccco1)Nc1ccc(S(=O)(=O)N2CCCC2)cc1	none
Oc1cccc(/C=N/N2CCN(C3c4ccccc4-c4ccccc43)CC2)c1	HT1080NT lethal inconclusive, HT1080 IDH1KD tx 23.1µM, MCF10A rerep inconclusive
C/C(=N\NC(=S)NC1CCCCC1)c1ccccc1	KB-3-1 cytotox 16µM
CC(SCc1ccccc1)C(=O)N/N=C/c1cc2c(cc1Br)OCO2 (stereo not drawn)	MCF10A rerep inconclusive
Cc1ccc(C2=NN(S(=O)(=O)c3ccccc3)C(c3ccccc3O)C2)cc1 (stereo not drawn)	KB-V1 MDR tox inconclusive, HT1080NT lethal 18µM, HT1080 IDH1KD tx inconclusive
O=C(N/N=C/c1ccccn1)c1cc(Br)ccc1O	HT1080 IDH1KD tx inconclusive, MCF10A rerep inconclusive, SW480 rerep 4.1µM
CCC(Oc1ccccc1)C(=O)N(Cc1ccccc1)c1ccccn1 (stereo not drawn)	KB-3-1 cytotox inconclusive, KB-V1 MDR tox 16.4µM
Cc1occc1C(=O)NC(C)C(C)(C)C (stereo not drawn)	none
CC12CCC(C(=O)N/N=C/c3ccc(O)cc3O)(OC1=O)C2(C)C (stereo not drawn)	KB-3-1 cytotox inconclusive, KB-V1 MDR tox inconclusive, HT1080 IDH1KD tx inconclusive, SW480 rerep 4.6µM
CC(=O)Nc1ccc(NC(=O)Cc2ccc(-c3ccccc3)cc2)cc1	none
c1ccc(-n2cnc3cc(NCc4ccccn4)ccc32)cc1	MCF10A rerep 5.8µM, SW480 rerep 21µM
O=C1CC(N2C(=O)/C(=C/C=C/c3ccccc3)SC2=S)C(=O)N1c1ccccc1 (stereo not drawn)	MCF10A rerep 4.6µM
COC(=O)C1=C(C)N(C(C)C)C(=O)C1(NC(=O)c1ccccc1OC)C(F)(F)F (stereo not drawn)	none (no result: HT1080NT lethal, HT1080 IDH1KD tx, MCF10A rerep, SW480 rerep)
CC(C)(C)c1ccc(S(=O)(=O)N(CCCN2CCOCC2)Cc2cccs2)cc1	HT1080NT lethal inconclusive, HT1080 IDH1KD tx inconclusive, MCF10A rerep 5.8µM, SW480 rerep inconclusive
Cc1ccc(C2=NN(C(=O)CCl)C(c3cccs3)C2)o1 (stereo not drawn)	KB-3-1 cytotox inconclusive, KB-V1 MDR tox inconclusive, HT1080NT lethal 4.6µM, HT1080 IDH1KD tx 2.3µM, MCF10A rerep inconclusive, SW480 rerep 5.8µM
NC(=O)NN=C1C2CCCC1C(c1ccccc1)NC2c1ccccc1 (stereo not drawn)	KB-V1 MDR tox inconclusive, HT1080NT lethal inconclusive, HT1080 IDH1KD tx inconclusive
C(=N\N1CCN(Cc2cccc3ccccc23)CC1)/c1cccnc1	KB-3-1 cytotox inconclusive, KB-V1 MDR tox inconclusive, MCF10A rerep 26µM
CCOc1ccc(N(CC(=O)NCc2ccc(C)cc2)S(=O)(=O)c2c(C)noc2C)cc1	none (no result: HT1080NT lethal, HT1080 IDH1KD tx, MCF10A rerep, SW480 rerep)
CCCN(C(=O)c1cn(CC(C)C)c(=O)c2cc(OC)c(OC)cc12)c1cccc(C)c1	none (no result: HT1080NT lethal, HT1080 IDH1KD tx, MCF10A rerep, SW480 rerep)
O=C(/C=C/c1ccc2c(c1)OCO2)NCCS(=O)(=O)N1CCN(c2ccccc2)CC1	KB-3-1 cytotox inconclusive, HT1080NT lethal inconclusive, HT1080 IDH1KD tx 7.31µM (no result: MCF10A rerep, SW480 rerep)
CCOc1ccc(NC(=O)COC(=O)c2n[nH]c3ccccc23)cc1	none
CCOC(=O)N1CCN(C(=O)c2cn(CC)c3ccc(S(=O)(=O)N4CC(C)CC(C)C4)cc3c2=O)CC1 (stereo not drawn)	MCF10A rerep 2.3µM
CC(C)Cc1ccc([C@@H](C)C(=O)NS(C)(=O)=O)cc1	none (no result: KB-3-1 cytotox, KB-V1 MDR tox, HT1080NT lethal, HT1080 IDH1KD tx)
CSCC[C@H](NC(=O)c1cc2c([nH]c3ccccc32)c(-c2ccccc2)n1)C(=O)O	SW480 rerep 23µM
CC1Cc2ccccc2N1C(=S)NC(=O)c1ccc(Cl)cc1Cl (stereo not drawn)	KB-V1 MDR tox 16.4µM
CC(=O)Oc1ccc2c3c(c(=O)oc2c1C)CCCC3	KB-3-1 cytotox inconclusive, KB-V1 MDR tox inconclusive, MCF10A rerep 20.6µM
COCCNCCOc1ccc(C)cc1[N+](=O)[O-]	none
COc1ccc(C(C)(C)C)cc1NC(=O)C1C2C=CC(C2)C1C(=O)O (stereo not drawn)	none
Cc1ccc(N(CC(=O)NCCc2ccc(F)cc2)S(=O)(=O)c2ccc(Cl)c([N+](=O)[O-])c2)c(C)c1	KB-3-1 cytotox inconclusive, HT1080NT lethal inconclusive, HT1080 IDH1KD tx 21µM, MCF10A rerep inconclusive, SW480 rerep inconclusive
COc1ccc(-c2cc(C(F)(F)F)nc(SCCC(=O)N3CCCC3)n2)cc1	none
COc1cc(/C=C/C(=O)OCC(=O)NCc2ccc(F)cc2)ccc1O	KB-3-1 cytotox inconclusive, KB-V1 MDR tox 16µM, HT1080NT lethal inconclusive, HT1080 IDH1KD tx inconclusive, MCF10A rerep 15µM, SW480 rerep 8.2µM
Cc1ccc(S(=O)(=O)Nc2ccc(N(C)S(=O)(=O)c3ccc(C)cc3)cc2)cc1	HT1080 IDH1KD tx inconclusive

High-throughput results deposited in PubChem by National Center for Advancing Translational Sciences (NCATS).
